Experimental data published in PubChem BioAssay AID1347048 (National Center for Advancing Translational Sciences (NCATS), 2019).
Out of some 76,000 compounds screened, about 1,200 (1.6%) were called active. About 4% were inconclusive and are not listed. Many of the other results were omitted from the sample, so actives are more common in it than they were. Unmarked numbers belong to inactive results. The call rests on the fitted dose curve.

Target: Atrial natriuretic peptide receptor 1 (Homo sapiens) (UniProt P16066)
Assay: Natriuretic polypeptide receptor (hNpr1) antagonism - Primary qHTS; further: nearly all actives have a fitted effect of over 60% in size
Conditions: HEK293 hNpr1 GloSensor cGMP, ANP-stimulated luminescence; series mostly up to 46.3 µM; activity change, negative = inhibition: at the top concentration
How it was run: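 Compound pre-incubated 30 min at room temperature on GloSensor-loaded HEK293 cells stably carrying hNpr1 and the pGS-40F cGMP biosensor. Stimulation uses hNppA at 0.1 nM final; luminescence is taken at baseline and 20 min post-agonist.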
On the % scale 0 is the no-effect control and ±100 the full control effect; potency means the concentration at half of the fitted maximal effect.

Sequence of Atrial natriuretic peptide receptor 1 (Homo sapiens) (P16066 whole entry, looked up): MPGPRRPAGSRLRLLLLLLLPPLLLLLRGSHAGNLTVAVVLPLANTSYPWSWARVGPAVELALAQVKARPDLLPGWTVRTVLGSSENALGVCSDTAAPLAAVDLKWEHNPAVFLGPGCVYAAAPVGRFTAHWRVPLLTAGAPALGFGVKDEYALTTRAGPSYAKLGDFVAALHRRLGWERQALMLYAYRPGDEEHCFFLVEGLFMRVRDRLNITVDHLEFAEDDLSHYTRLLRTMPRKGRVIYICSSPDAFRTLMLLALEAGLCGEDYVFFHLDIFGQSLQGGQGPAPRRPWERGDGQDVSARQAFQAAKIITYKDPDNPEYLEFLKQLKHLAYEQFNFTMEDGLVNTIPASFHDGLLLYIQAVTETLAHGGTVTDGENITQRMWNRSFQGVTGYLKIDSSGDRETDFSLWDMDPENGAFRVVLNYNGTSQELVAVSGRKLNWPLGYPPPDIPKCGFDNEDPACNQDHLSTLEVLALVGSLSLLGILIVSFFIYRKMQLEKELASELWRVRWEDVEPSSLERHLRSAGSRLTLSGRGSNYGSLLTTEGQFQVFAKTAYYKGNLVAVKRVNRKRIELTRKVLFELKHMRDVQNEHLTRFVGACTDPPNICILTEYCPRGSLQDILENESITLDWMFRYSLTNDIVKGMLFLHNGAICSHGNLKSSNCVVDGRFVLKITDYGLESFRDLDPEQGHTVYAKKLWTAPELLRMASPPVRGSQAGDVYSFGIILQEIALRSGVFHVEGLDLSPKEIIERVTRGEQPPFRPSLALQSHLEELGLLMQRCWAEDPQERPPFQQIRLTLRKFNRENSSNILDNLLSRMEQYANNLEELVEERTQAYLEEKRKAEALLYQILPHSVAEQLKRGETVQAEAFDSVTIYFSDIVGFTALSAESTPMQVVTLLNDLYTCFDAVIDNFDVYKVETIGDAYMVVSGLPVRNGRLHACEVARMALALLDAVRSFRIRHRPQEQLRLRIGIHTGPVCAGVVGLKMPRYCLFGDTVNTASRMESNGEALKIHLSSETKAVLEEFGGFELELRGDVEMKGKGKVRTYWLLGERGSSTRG

SMILES	activity change, negative = inhibition	Potency
Cc1nn(-c2ccc(C(C)C)cc2)c(C)c1[C@@H]1C=C[C@@H](NC(=O)CC2(CC(=O)O)CCCC2)C1	-1.22%	–
CC1(C)C[C@H](NC(=O)c2ccc(C#N)cc2)[C@@]2(CCC(=O)NCCc3c[nH]c4ccccc34)CC[C@](C)(O)C[C@@H]12	1.06%	–
Cc1nn2c(c1-c1ccccc1Oc1ccccc1)N(C(=O)C(C)C)CCC2	-16.7% [at 70.6 µM]	–
COc1ccc(CC(=O)N2CCC(Cc3nc(-c4cnccn4)no3)CC2)cc1Cl	1.04%	–
COc1ccc(-c2ncc3c(n2)OCCN(Cc2ccccc2)C3=O)cn1	-12.4% [at 70.6 µM]	–
COc1ccc(CN2CCc3nc(C(=O)N4CCOCC4)oc3CC2)cc1OC	-5.72% [at 70.6 µM]	–
O=c1[nH]c(C2CCCN(Cc3ccccn3)C2)nn1-c1ccc(Cl)cc1 (stereo unspecified)	–	5.01 µM (active)
COc1ccc(-c2noc(CC3CCN(C(=O)CC4CCCCC4)CC3)n2)cc1	–	6.31 µM (active)
CC1Oc2ccc(NC(=O)c3ccc([N+](=O)[O-])cc3)cc2CN(Cc2ccccc2)C1=O (stereo unspecified)	-15.2%	–
C=C(C)CN(CC)C(=O)c1c(C)oc2c1CN(Cc1cccc(F)c1)CC2	0.0659%	–
CC(C)c1cc(C(=O)N2CCC(n3cc(-c4ccccn4)nn3)CC2)n(C)n1	–	10 µM (active)
Cc1nn(Cc2ccccc2)c(C)c1[C@@H]1C=C[C@@H](NC(=O)NC(C)C)C1	-4.73% [at 70.6 µM]	–
COCCNc1ncccc1-c1noc([C@@H]2CCCN2Cc2ccc3c(c2)OCO3)n1	-3.12% [at 70.6 µM]	–
O=C(c1ccccc1)N1CCC(C(=O)N2CCC(Cc3nc(-c4ccc(F)cc4)no3)CC2)CC1	–	11.2 µM (active)
O=C(c1ccoc1)N1CC(Oc2ccc(-c3nc(-c4ccccc4)no3)cc2)C1	-2.34%	–
Cc1ccc(C(=O)N2CCC3(CC2)CC(=O)c2ccccc2O3)cc1	6.47%	–
O=C(c1ccncc1)N1CCC(Oc2ccccc2)C1 (stereo unspecified)	0%	–
Cc1ccc(C(=O)N2CCN(c3cc(-c4ccc(Cl)cc4)[nH]n3)CC2)c(C)c1	–	6.31 µM (active)
CC(C)(O)CCc1ccc(C(=O)NCc2nc(-c3ncccn3)no2)cc1	-1.7%	–
CC1(C(=O)NCc2ccc3c(c2)OCO3)CCc2cnc(NCc3ccccc3)nc21 (stereo unspecified)	–	35.5 µM (active)
Cc1noc(C)c1-c1cc(-c2ccccc2Oc2ccccc2)cn2cncc12	–	28.2 µM (active)
Cc1cccc(-c2cc(C3CCN(S(=O)(=O)c4ccc(C#N)cc4)CC3)[nH]n2)c1	-19.8%	–
CC(C)c1noc(-c2cn(C3CCN(C(=O)c4cccc(C#N)c4)CC3)nn2)n1	0%	–
Cc1cc(N2CCCC(Cn3cc(Cc4ccccc4)nn3)C2)nc(N)n1 (stereo unspecified)	–	7.94 µM (active)
O=c1[nH]nc2n1CCCC2	-17.4%	–
CS(=O)(=O)N1C[C@H]2CCN(C(=O)c3cc(F)ccc3Cl)C[C@H]21	11.3%	–

SMILES	activity change, negative = inhibition	Potency
O=C1N(Cc2ccc(F)cc2)C[C@H]2CN(Cc3ccncc3F)CCN12	-5.47% [at 70.6 µM]	–
CC(Cn1cncn1)Nc1nc(-c2ccncc2)nc2c1cnn2C (stereo unspecified)	9.2%	–
COc1ccc(CN2C=C(C(=O)OCc3nc(C)no3)C(C)=NS2(=O)=O)cc1	-6.71%	–
O=C(NCC1CC1)C1Cn2cccc2C(=O)N1Cc1cccnc1 (stereo unspecified)	2.95%	–
O=c1[nH]c(C2CCCN(Cc3ccc(-c4ccsc4)cc3)C2)nc2ccc(F)cc12 (stereo unspecified)	-27.1%	–
O=C(c1ccccc1)N1CCNc2cnc(Nc3cccc(C(F)(F)F)c3)nc2C1	–	20 µM (active)
Cc1nn(-c2ccc(C(C)C)cc2)c(C)c1[C@@H]1C=C[C@@H](NC(=S)NCC(C)C)C1	–	28.2 µM (active)
CCn1c(C2CCCNC2)nn(Cc2noc(-c3ccc(C)cc3)n2)c1=O (stereo unspecified)	3.51%	–
CC(C)c1noc(-c2cn(C3CCN(C(=O)COc4ccccc4)C3)nn2)n1 (stereo unspecified)	0%	–
COc1cccc(C(=O)N2CCC(Cc3nc(-c4cnccn4)no3)CC2)c1	5.25%	–
O=C(c1ccc2cc[nH]c2c1)N1CCC2(CC1)N=C(c1ccc(Cl)cc1)NO2	–	11.2 µM (active)
CN(C)c1cc(N2C[C@@H](CN3CCOCC3)C[C@H](CO)C2)ncn1	-8.83%	–
Cc1nn(-c2cccc(Br)c2)c(C)c1[C@@H]1C=C[C@@H](NC(=O)CC2(CC(=O)O)CCCC2)C1	-0.402%	–
CCOc1ccc(CN2CCC(N3CCCC(C(=O)NC4CC4)C3)CC2)cc1 (stereo unspecified)	-5.46%	–
CCn1c2c(c(=O)n1-c1ccccc1)CCN(C(=O)COc1ccccc1)C2	-0.0947% [at 70.6 µM]	–
O=C1c2cnc(-c3ccc(O)c(F)c3)nc2OCCN1Cc1ccccc1	-10.8% [at 70.6 µM]	–
COc1ccc(-c2cc(N3CCN(C(=O)c4ccncc4)CC3)n[nH]2)cc1	-0.727%	–
COc1ccc(CC(=O)N2CCC3(CC2)CC(O)CCO3)cc1OC (stereo unspecified)	6.61%	–
Cc1ccc(C2Cn3nnc(C(=O)N4CCC(C(=O)Nc5ccc(Cl)cc5)CC4)c3CO2)cc1 (stereo unspecified)	-25.5%	–
O=C(CCC[C@H]1NC[C@@H]2C[C@H]1CN(Cc1ccccc1)C2)NCC1CC1	-1.01%	–
O=C(Cc1ccc(F)cc1)N1CCC2(CC1)NC(=O)N(c1ccccc1)N2	-1.52%	–
O=C(c1cccc(F)c1)N1CCC(CCOc2ccc(F)cc2)C1 (stereo unspecified)	-28.9%	–
COc1ccc(C2Cn3nnc(C(=O)N4CCN(C(=O)c5ccc(C)cc5C)CC4)c3CO2)cc1 (stereo unspecified)	–	14.1 µM (active)
O=C1NCCOCCCN(C(=O)CC2CCCC2)[C@H]2CCC[C@@H]12	1.56%	–
CCCNc1cc(N2CCC(CCC(=O)Nc3ccc(C)cc3)CC2)ncn1	-25.4%	–
CCN(CC)C(=O)[C@@H]1CCC[C@@H](NC2CCC2)CN(C)C(=O)C1	0.442% [at 70.6 µM]	–

SMILES	activity change, negative = inhibition	Potency
COc1ccc(CN2C(=O)COC[C@H]2C(=O)Nc2ccc(C(C)C)cc2)c(OC)c1	-2.17%	–
Cc1cc(NC(=O)c2ccc3c(c2)OCCN(CCC(F)(F)F)C3)ccc1F	-3.62% [at 70.6 µM]	–
O=C(Cc1c[nH]c2ncc(-c3ccccc3F)cc12)N1CCOCC1	–	25.1 µM (active)
CCCN1CC(Oc2ccc(-c3noc(C4CC4)n3)cc2)C1	-2.63%	–
CC1=NS(=O)(=O)N(C)C=C1C(=O)OCc1nc(-c2ccccc2C)no1	0%	–
CN(C)C(=O)c1cccnc1OC1CCN(S(=O)(=O)c2ccc3c(c2)CCCC3)C1 (stereo unspecified)	-19.8%	–
O=C(Cc1ccc(Cl)cc1)N1CCc2c(nc3cc[nH]n3c2=O)C1	1.92%	–
COc1cccc(CN2CCN(Cc3ncccc3C)CC2)c1O	-0.599%	–
O=C(c1ccoc1)N1CCN(c2cc(-c3ccc(Cl)cc3)[nH]n2)CC1	0%	–
COCCN1CC(CO)C2(CCN(Cc3ccc(F)c(Cl)c3)CC2)C1 (stereo unspecified)	-21.1%	–
COc1ccccc1C(=O)N1CCC2(CC1)CC(=O)c1ccccc1O2	-21.6% [at 70.6 µM]	–
COc1cccc(CN2Cc3nc(-c4cc(F)cc(F)c4)ccc3OCC2=O)c1	-10% [at 70.6 µM]	–
Cc1ccccc1-c1cn[nH]c1C1CCN(C(=O)CCCn2cnnn2)CC1	-12.2%	–
Cc1cccc(C(=O)N2CC(Oc3cccc(-c4nc(-c5ccccc5)no4)c3)C2)c1	-1.57%	–
Cc1ccccc1-n1nc(CC(N)=O)nc1-c1ccc(Cn2cnnn2)cc1	2.3%	–
COc1ccc(CC(=O)N2CCC(Cc3nc(C(C)C)no3)CC2)cc1Cl	-25.4%	–
CC(=O)N1CCC(NC[C@H]2O[C@H](Cc3cc(-c4cccc(O)c4)on3)CC[C@@H]2O)CC1	–	25.1 µM (active)
COc1ccc(-c2cc(CC3(NCc4cccc(OC)c4)COC3)no2)cc1	-0.189% [at 70.6 µM]	–
O=C(COc1ccc(F)cc1)NC1CCN(c2cn[nH]c(=O)c2)CC1	0.664%	–
O=C(NC1CCCCC1)N1CCCCCC1c1nc(-c2cccnc2)no1 (stereo unspecified)	-4.2%	–
O=C(NC1CCCC1)N1CCCC(c2noc(COc3ccccc3)n2)C1 (stereo unspecified)	-21.1%	–
CN(C)C(=O)c1n[nH]c2c1CN(C(=O)c1cccc(C(F)(F)F)c1)CC2	3.83%	–
O=C(c1cccc(F)c1)N1CCCC(c2nccn2Cc2cscn2)C1 (stereo unspecified)	-4.15%	–
O=C(c1ccncc1)N1CCC(Cc2noc(C3CC3)n2)C1 (stereo unspecified)	-1.24%	–
